The values below come from PubChem BioAssay (Tox21).

SMILES strings stand for the structures. Unmarked numbers belong to inactive results. Records with an inconclusive call do not appear. Active and inactive are the calls of the source. Unless noted, the call rests on the fitted dose curve; in most records, active means well fitted curve in the direction sought with a large enough effect in the repeat runs; inconclusive means weak or mixed curves; inactive means no such curve, though single readings can be large; an effect the other way counts as inactive or inconclusive.

A short description of assay [1]: qHTS assay to identify small molecule agonists of the estrogen receptor beta (ER-beta) signaling pathway - cell viability counter screen (AID 1259380). Further: nearly all actives have a fitted effect of over 30% in size. Further: potency means the concentration at half of the fitted maximal effect. Summed up:
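Cell viability counter screen: CellTiter-Glo luminescence (30 min, room temperature) measured in the same wells as the beta-lactamase readout, after 16 hr compound exposure at 37C of ER-beta-bla HEK293T cells in 2% charcoal-stripped FBS medium.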
Background: qHTS replaces the single test concentration by a dilution series.

Assay [2] in a line: qHTS assay to identify small molecule antagonists of the estrogen receptor beta (ER-beta) signaling pathway - cell viability counter screen (AID 1259382). Further: nearly all actives have a fitted effect of over 55% in size. Further: potency means the concentration at half of the fitted maximal effect. Summed up: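 Cytotoxicity was measured in the same wells by CellTiter-Glo luminescence after 30 min at room temperature. Cells were ER-beta-bla HEK293T in charcoal-stripped serum, given compound together with 1 nM E2 and incubated 16 h at 37C.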

Assay [3] is described as follows: qHTS assay to identify small molecule agonists or antagonists of the thyroid stimulating hormone receptor (TSHR) signaling pathway - wild type cell line counter screen (AID 1259384; calls by dose curve). The gist of the method:
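Wild-type Hek293 cells, 800/well, 18 h at 37C, then compound with Ro20-1724 for 30 min RT. cAMP by HTRF (cAMP-d2/anti-cAMP cryptate), 1 h RT, fluorescence read. 15 concentrations, triplicates.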

The target in assay [4] is Thyrotropin receptor (Homo sapiens) (UniProt P16473). In words: qHTS assay to identify small molecule antagonists of the thyroid stimulating hormone receptor (TSHR) signaling pathway (AID 1259385; calls by dose curve; further: nearly all actives have a fitted effect of over 20% in size; further: potency means the concentration at half of the fitted maximal effect). Summed up:
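TSHR-HEK293 cells (800/well) plated 18 h, then compounds with Ro20-1724 and TSH at 1.5 ng/mL final, 30 min at room temperature. cAMP quantified by HTRF (cAMP-d2/anti-cAMP-cryptate, 1 h); 15 concentrations in triplicate.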

A short description of assay [5]: qHTS assay to identify small molecule agonists of the estrogen receptor alpha (ER-alpha) signaling pathway in the presence of an antagonist - cell viability counter screen (AID 1259386). Further: series mostly up to about 92 µM; nearly all actives have a fitted effect of over 30% in size. The gist of the method:
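Compounds tested at 15 concentrations for 22 h at 37C alongside 10.0nM (final) ICI-182,780 antagonist, in VM7Luc4E2 cells grown in phenol red-free, charcoal-stripped medium. Viability read by CellTiter-Fluor fluorescence after 1 h reagent incubation.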

Assay [6] has as its target Progesterone receptor (Homo sapiens) (UniProt P06401). In words: qHTS assay to identify small molecule agonists of the progesterone receptor (PR) signaling pathway (AID 1346784; calls by dose curve; further: nearly all actives have a fitted effect of over 30% in size). Summed up:
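Cells (PR-UAS-bla HEK 293T, GripTite) were plated in assay medium containing 2% charcoal-stripped FBS and incubated 6 hr. Test compounds in DMSO were added for 16 hr at 37C. FRET substrate was then loaded for 2 hr at room temperature before fluorescence reading.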

Assay [7] has the same target. The assay is described as follows: qHTS assay to identify small molecule antagonists of the progesterone receptor (PR) signaling pathway (AID 1346795; active means well fitted inhibition curve with a large enough effect in the signal ratio in the repeat runs, not every such curve was filed as active; the % refers to the signal ratio). The gist of the method: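 Antagonist mode: compounds tested against 1 nM (final) promegestone stimulation in HEK293T cells expressing PR-UAS-bla reporter, 16 hr at 37C, 5% CO2; beta-lactamase activity detected via B/G FRET substrate after 2 hr at room temperature.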

Assay [8] in a line: qHTS assay to identify small molecule antagonists of the progesterone receptor (PR) signaling pathway - cell viability counter screen (AID 1346798). Further: series mostly up to about 92 µM; nearly all actives have a fitted effect of over 50% in size. Summed up:
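Counter screen for cytotoxicity: viability of PR-UAS-bla HEK293T cells was measured with CellTiter-Glo luminescence following 16 hr compound exposure in the presence of R5020.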

The nature of assay [9]: qHTS assay to identify small molecule agonists of the progesterone receptor (PR) signaling pathway - cell viability counter screen (AID 1346799; calls by dose curve; further: nearly all actives have a fitted effect of over 45% in size). Summed up: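 Cells (PR-UAS-bla HEK293T) are plated at 3,000/well in 2% charcoal-stripped FBS medium, rested 6 hr, dosed and incubated 16 hr at 37C. CellTiter-Glo is then added and luminescence measured after 30 min at room temperature.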

Assay [10] in a line: qHTS assay to identify small molecule antagonists of the TGF-beta/Smad signaling pathway - cell viability counter screen (AID 1346824). Further: nearly all actives have a fitted effect of over 50% in size. Summed up: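 SBE-bla HEK 293T cells, incubated overnight, then compound plus 0.25 ng/mL TGF-beta1 (stock added) for 5 hr at 37 C. Viability was read in the same wells by CellTiter-Glo luminescence after 30 min at room temperature.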
A short description of assay [11]: qHTS assay to identify small molecule agonists of the TGF-beta/Smad signaling pathway - cell viability counter screen (AID 1346829). Further: top concentration of the series differs between compounds; nearly all actives have a fitted effect of over 45% in size. The gist of the method: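 In parallel with the Smad reporter read, viability of HEK 293T cells stably carrying SBE-bla is quantified by ATP luminescence following 5 hr compound treatment.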
Assay [12] can be described thus: qHTS assay to identify small molecule agonists of the TGF-beta/Smad signaling pathway (AID 1346859; active means well fitted activation curve with a large enough effect in the signal ratio in the repeat runs, not every such curve was filed as active; the % refers to the signal ratio; further: series mostly up to about 77 µM). The gist of the method: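 Reporter line: HEK 293T with stably integrated SBE-controlled beta-lactamase. Compound exposure lasts 5 hr at 37 C and 5% CO2; substrate loading follows for 2 hr at room temperature, with emission read at 460 and 530 nm.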
Assay [13] in a line: Human pregnane X receptor (PXR) small molecule agonists, qHTS cell viability counter screen (AID 1346977). Further: nearly all actives have a fitted effect of over 50% in size. Summed up: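 Cytotoxicity counter screen run in the same wells as the PXR luciferase assay, using PXR-Luc HepG2 cells in charcoal-stripped serum medium. Viability: CellTiter-Fluor fluorescence after 24hr compound treatment.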
For assay [14], the target named is Estrogen receptor (Homo sapiens) (UniProt P03372). In words: qHTS assay to identify small molecule agonists of the estrogen receptor alpha (ER-alpha) signaling pathway in the presence of an antagonist (AID 1259383; calls by dose curve; further: top concentration of the series differs between compounds; nearly all actives have a fitted effect of over 15% in size). Summed up:
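Agonist-mode confirmation run in the presence of 10.0nM (final) ICI-182,780 antagonist. The reporter was ERE-driven luciferase in VM7Luc4E2 cells, grown in charcoal-stripped serum. Cells were exposed to 15-concentration compound series for 22hr, then ONE-Glo luminescence was read.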

The target of assay [15] is Thyrotropin-releasing hormone receptor (Homo sapiens) (UniProt P34981). In words: qHTS assay to identify small molecule antagonists of the thyrotropin-releasing hormone receptor (TRHR) signaling pathway (AID 1346877; active means well fitted inhibition curve with a large enough effect in the repeat runs, not every such curve was filed as active; further: series mostly up to about 51 µM). The gist of the method:
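Antagonist mode: after a 5 min room-temperature compound exposure, cells were stimulated with 1 nM (final) TRH. Dye-loaded TRHR-HEK293 cells were used, and calcium-dependent fluorescence was followed for 3 min, with 15-point titrations run in triplicate.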

For assay [16] the target is unchanged. The assay is described as follows: qHTS assay to identify small molecule agonists of the thyrotropin-releasing hormone receptor (TRHR) signaling pathway (AID 1346891; calls by dose curve;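 further: HEK293 cells expressing TRHR with calcium dye readout; series mostly up to about 58 µM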). Summed up: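 Cells: TRHR-Hek293, seeded and incubated 18 h. Dye loading: 2 h at 37 °C. Compound added from DMSO stock by pin tool. Read-out: kinetic calcium fluorescence over 3 min.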
For assay [17], the target named is Androgen receptor (Homo sapiens) (UniProt P10275). The assay is described as follows: qHTS assay to identify small molecule agonists of the androgen receptor (AR) signaling pathway in the presence of an antagonist (AID 1259381; calls by dose curve; further: nearly all actives have a fitted effect of over 15% in size). Summed up: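 Agonist-mode confirmation run against 3.0 uM final nilutamide: compounds titrated at 15 concentrations onto MDA-kb2 MMTV-luciferase reporter cells. Luminescence measured with ONE-Glo following 16 hr incubation, 37C, 0% CO2.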
Sequence of Androgen receptor (Homo sapiens) (P10275 whole entry, looked up): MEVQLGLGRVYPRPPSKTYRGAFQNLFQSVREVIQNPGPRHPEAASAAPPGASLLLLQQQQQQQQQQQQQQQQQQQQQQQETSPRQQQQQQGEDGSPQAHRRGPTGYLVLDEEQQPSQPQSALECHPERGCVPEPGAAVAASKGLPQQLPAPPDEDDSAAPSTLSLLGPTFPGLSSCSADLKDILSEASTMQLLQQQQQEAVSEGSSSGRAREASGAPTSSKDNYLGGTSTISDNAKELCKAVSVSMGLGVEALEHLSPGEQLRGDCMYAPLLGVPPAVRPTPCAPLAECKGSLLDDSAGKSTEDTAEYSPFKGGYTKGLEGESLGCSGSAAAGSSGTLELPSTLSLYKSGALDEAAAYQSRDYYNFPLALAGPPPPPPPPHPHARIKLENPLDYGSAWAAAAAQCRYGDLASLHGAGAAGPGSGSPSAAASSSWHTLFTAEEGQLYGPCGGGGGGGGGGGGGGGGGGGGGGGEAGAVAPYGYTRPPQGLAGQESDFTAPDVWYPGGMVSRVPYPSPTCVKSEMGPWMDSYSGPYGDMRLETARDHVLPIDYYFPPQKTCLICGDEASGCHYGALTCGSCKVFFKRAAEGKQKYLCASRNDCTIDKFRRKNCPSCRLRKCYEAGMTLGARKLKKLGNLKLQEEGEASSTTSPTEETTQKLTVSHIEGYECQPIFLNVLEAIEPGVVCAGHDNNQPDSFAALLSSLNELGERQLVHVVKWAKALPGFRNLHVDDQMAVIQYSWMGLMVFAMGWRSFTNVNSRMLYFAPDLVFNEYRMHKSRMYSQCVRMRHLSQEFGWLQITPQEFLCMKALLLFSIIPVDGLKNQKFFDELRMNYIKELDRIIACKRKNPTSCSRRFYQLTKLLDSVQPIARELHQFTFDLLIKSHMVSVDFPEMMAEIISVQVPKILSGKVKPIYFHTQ

Sequence of Estrogen receptor (Homo sapiens) (P03372 whole entry, looked up): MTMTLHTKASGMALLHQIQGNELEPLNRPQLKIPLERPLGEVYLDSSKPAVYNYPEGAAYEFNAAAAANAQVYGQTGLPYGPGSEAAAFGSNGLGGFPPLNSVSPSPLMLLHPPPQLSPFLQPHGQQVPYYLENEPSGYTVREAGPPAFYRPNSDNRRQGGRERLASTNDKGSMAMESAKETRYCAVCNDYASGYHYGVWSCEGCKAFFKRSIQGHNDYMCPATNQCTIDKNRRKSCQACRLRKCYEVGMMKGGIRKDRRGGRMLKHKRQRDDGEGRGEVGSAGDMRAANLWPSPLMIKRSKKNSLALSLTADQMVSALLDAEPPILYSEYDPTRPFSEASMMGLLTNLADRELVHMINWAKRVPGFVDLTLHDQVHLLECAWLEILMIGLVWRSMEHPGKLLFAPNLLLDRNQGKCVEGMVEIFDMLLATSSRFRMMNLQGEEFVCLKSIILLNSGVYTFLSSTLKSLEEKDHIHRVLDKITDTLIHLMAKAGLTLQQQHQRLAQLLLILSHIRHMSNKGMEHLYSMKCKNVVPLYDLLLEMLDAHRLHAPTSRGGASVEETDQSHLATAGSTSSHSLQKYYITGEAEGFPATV
Sequence of Thyrotropin-releasing hormone receptor (Homo sapiens) (P34981 whole entry, looked up): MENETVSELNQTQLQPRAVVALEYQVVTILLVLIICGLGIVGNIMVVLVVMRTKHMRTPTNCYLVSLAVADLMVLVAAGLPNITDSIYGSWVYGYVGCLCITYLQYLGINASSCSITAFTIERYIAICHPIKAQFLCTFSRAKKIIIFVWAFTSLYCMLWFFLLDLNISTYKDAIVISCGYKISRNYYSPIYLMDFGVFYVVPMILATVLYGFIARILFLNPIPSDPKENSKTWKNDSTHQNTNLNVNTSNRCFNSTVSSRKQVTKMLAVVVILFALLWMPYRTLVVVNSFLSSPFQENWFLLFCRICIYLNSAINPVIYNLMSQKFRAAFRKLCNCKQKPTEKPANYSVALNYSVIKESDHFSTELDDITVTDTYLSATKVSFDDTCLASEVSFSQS
Sequence of Progesterone receptor (Homo sapiens) (P06401 whole entry, looked up): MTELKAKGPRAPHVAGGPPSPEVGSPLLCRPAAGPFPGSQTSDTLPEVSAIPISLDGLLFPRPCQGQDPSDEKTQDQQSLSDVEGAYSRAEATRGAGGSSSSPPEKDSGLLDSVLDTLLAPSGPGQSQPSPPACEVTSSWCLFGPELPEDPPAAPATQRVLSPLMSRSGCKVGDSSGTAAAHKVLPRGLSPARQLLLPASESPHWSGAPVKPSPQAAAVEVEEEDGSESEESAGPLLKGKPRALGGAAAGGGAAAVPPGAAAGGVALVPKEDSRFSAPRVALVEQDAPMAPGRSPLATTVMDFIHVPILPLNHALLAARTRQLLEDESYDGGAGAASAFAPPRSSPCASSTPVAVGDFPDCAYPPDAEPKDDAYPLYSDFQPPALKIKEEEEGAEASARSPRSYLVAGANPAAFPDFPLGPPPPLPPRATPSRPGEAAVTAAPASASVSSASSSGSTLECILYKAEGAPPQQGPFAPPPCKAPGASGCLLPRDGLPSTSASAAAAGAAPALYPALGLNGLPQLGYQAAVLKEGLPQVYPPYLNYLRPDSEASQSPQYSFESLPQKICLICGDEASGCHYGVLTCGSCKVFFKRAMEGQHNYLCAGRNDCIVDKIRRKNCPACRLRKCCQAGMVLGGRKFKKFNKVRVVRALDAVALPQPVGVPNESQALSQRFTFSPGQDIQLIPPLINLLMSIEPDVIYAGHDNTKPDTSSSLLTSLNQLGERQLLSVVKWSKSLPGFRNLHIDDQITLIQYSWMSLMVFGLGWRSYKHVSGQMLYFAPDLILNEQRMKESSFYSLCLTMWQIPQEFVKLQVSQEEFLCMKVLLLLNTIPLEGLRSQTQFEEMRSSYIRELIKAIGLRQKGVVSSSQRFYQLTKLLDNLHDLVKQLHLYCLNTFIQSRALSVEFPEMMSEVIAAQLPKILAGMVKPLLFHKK
Sequence of Thyrotropin receptor (Homo sapiens) (P16473 whole entry, looked up): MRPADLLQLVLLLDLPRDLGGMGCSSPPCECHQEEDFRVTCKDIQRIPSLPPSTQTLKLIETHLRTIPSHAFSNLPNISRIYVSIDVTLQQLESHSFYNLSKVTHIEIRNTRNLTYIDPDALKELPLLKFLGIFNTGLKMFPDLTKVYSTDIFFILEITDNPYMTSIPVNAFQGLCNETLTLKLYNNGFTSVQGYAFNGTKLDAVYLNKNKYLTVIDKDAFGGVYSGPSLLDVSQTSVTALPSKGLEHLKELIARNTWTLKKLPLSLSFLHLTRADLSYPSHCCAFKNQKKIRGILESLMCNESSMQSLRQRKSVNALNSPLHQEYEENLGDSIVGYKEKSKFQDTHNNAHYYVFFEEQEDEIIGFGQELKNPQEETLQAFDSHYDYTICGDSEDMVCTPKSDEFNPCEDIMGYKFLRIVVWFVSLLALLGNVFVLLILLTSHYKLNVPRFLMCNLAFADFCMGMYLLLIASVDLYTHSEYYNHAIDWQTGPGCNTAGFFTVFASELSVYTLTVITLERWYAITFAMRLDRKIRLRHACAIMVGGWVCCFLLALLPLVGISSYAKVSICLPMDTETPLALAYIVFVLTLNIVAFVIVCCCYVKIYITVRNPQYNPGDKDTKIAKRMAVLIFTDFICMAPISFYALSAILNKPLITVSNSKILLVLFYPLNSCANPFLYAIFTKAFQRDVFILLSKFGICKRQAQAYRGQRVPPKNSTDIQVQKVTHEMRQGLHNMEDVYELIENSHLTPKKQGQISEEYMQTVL

Regarding `CCOC(=O)CN`, the Potency result in assay [1], in assay [2], in assay [4], in assay [5], in [7] and in assay [8] was “inactive” throughout. The Potency result in assay [9], in [10], in [11], in assay [12] and in [13] was “inactive” in each case. For the same molecule, the outcome in assay [3] and in assay [6] was inactive.

Regarding `CN(C)CCCN1c2ccccc2Sc2ccc(C(F)(F)F)cc21`, the Potency is 18.8 µM (active) in [1], 18.8 µM (active) in assay [2] and 29.8 µM (active) in assay [4]. In addition, the Potency result in assay [14], in assay [5], in assay [9], in [10] and in [11] was “inactive” throughout. Moreover, in assay [6], the molecule was classed as inactive.

Take `CCCCCCCCCCCCCCNCCO`: the Potency entry in assay [2], in assay [14], in assay [5], in [7], in assay [10] and in assay [11] was “inactive” throughout. Besides, the Potency result in assay [12] and in [13] was “inactive” each time. Moreover, the call in [3] and in assay [6] was inactive. For the same molecule, the Potency in assay [4] is 23.7 µM (active).

In the case of `CCO[Si](C)(C)OCC`, the Potency result in [1], in [2], in [14], in [4], in [5] and in assay [7] was “inactive” each time. Moreover, the Potency entry in assay [8], in assay [9], in assay [10], in [11], in assay [12] and in assay [13] was “inactive” in each case. The call in [3] and in assay [6] was inactive.

Take `c1cc2c3c(c1)ccc1cccc(c13)C2`: the Potency result in [2], in assay [5], in assay [7], in [8], in assay [9] and in [10] was “inactive” each time. For the same molecule, the Potency entry in assay [12], in assay [15], in assay [16] and in assay [13] was “inactive” in each case. Besides, the molecule was classed as inactive in [3] and in assay [6].

For `C1CC(COCC2CO2)CCC1COCC1CO1` (centres undefined), the Potency entry in [2], in assay [14], in assay [4], in assay [5], in assay [8] and in [9] was “inactive” in each case. For the same molecule, the Potency result in [10], in assay [11], in assay [15], in assay [16] and in [13] was “inactive” in each case. Also, the result in assay [3] was inactive.

`CCO[Si](CCCSSSSCCC[Si](OCC)(OCC)OCC)(OCC)OCC`: in assay [2], the Potency was 54.5 µM (active). Moreover, the Potency entry in assay [14], in assay [5], in [7], in assay [8], in assay [10] and in assay [11] was “inactive” throughout. Further, the Potency entry in assay [15], in assay [16] and in assay [13] was “inactive” throughout. Besides, the outcome in assay [6] was inactive.

Consider `CCC(C)c1ccccc1` (centres undefined), for which the Potency entry in assay [1], in assay [17], in assay [2], in assay [14], in assay [4] and in assay [5] was “inactive” each time. Besides, the Potency entry in assay [8], in assay [9], in assay [11], in assay [12], in assay [15] and in assay [16] was “inactive” in each case. The Potency result in [13] was “inactive”. In assay [3], the molecule was classed as inactive.

Regarding `CO[Si](CCCNCCNCCN)(OC)OC`, the Potency entry in assay [1], in [2], in assay [4], in assay [5], in assay [7] and in [8] was “inactive” in each case. In addition, the Potency entry in assay [9], in assay [11], in [12], in assay [16] and in [13] was “inactive” throughout. In addition, in [3], the call was inactive.

For `CCCCN(C)C`, the Potency entry in assay [17], in assay [2], in assay [14], in [4], in assay [5] and in assay [7] was “inactive” throughout. Further, the Potency entry in assay [8], in assay [9], in assay [10], in assay [12], in assay [15] and in assay [16] was “inactive” throughout. The Potency entry in assay [13] was “inactive”. Further, the molecule was called inactive in assay [3] and in assay [6].

In the case of `Cn1cccc1`, the Potency entry in assay [17], in assay [2], in assay [14], in [4], in [5] and in assay [7] was “inactive” each time. In addition, the Potency result in assay [8], in [9], in [10], in assay [11], in assay [12] and in assay [15] was “inactive” each time. Besides, the Potency entry in assay [16] and in assay [13] was “inactive” in each case. In addition, the molecule was called inactive in [3] and in assay [6].
